Bioassay records deposited in PubChem by National Center for Advancing Translational Sciences (NCATS).
A selection: hits, their analogues and other compounds. The true share with any hit is near 12%.
PLK1 PBD block = PLK1 (human) polo-box domain binding inhibition; Potency, µM, for the others: max response, negative = inhibition, most hits filed as inhibitors; P53350; Plk1 PBD binding of FITC phosphopeptide, fluorescence polarization; AID 720504; actives 2.8% (n = 360,000); note: potency is the fitted concentration of half-maximal effect; series mostly up to about 57 µM; % is set by controls: 0 for no effect and ±100 for the full control effect; nearly all actives have a fitted effect of over 65% in size
JMJD2A Tudor = inhibitors of human JMJD2A Tudor domain; actives 4.4% (n = 390,000); AID 504339; O75164; Potency, µM (top dose mostly 114 µM), without a hit: at the highest dose activity change, negative = inhibition, hits mostly inhibitors; AlphaScreen JMJD2A-Tudor / H3K4me3 peptide binding; note: potency is the fitted concentration of half-maximal effect; % is set by controls: 0 for no effect and ±100 for the full control effect; nearly all actives have a fitted effect of over 50% in size
PI5P4K alpha inh = inhibitors of human PI5P4K alpha | P48426 | PI5P4Kalpha enzyme, ADP-Glo luminescence, 60 min; hits give low values | max response, % | actives 1.2% (n = 330,000); active = max response of -50% or lower; inconclusive = between -30% and -50%; inactive = -30% or higher; note: value at the top dose of about 77 µM; % is set by controls: 0 for no effect and ±100 for the full control effect
Target sequence (P48426 whole entry, looked up): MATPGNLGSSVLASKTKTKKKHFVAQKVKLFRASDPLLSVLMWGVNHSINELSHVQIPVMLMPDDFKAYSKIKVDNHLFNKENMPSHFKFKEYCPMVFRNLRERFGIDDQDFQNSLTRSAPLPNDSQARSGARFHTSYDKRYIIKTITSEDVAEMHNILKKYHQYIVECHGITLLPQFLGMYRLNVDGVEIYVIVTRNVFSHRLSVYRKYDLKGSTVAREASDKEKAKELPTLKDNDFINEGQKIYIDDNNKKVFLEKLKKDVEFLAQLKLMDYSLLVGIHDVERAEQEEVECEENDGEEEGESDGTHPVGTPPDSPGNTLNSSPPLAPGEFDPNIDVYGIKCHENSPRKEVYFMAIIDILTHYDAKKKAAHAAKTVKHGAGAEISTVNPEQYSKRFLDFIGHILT
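qHTS, 1536-well: enzyme/substrate mix, compound by pin tool, 5 microM ATP final; RT 60 min; ADP-Glo reagents 1 (45 min) then 2 (30 min); luminescence.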
HP1b binding inh = inhibitors of HP1-beta chromodomain binding to methylated histone tails; P83916; AlphaScreen HP1-beta / biotin-H3K9me3 peptide binding; Potency, µM (series often up to 114 µM), for inactives: at the top dose activity change, negative = inhibition, usual class: inhibitors; actives 0.56% (n = 390,000); AID 540317; note: potency is the fitted concentration of half-maximal effect; nearly all actives have a fitted effect of over 70% in size
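HP1-beta protein (50 nM final) preincubated 30 min at room temperature with biotinylated H3(1-18)K9me3 peptide (50 nM) in PBS pH 7.4, 0.01% Tween-20, then compound added for 30 min. AlphaScreen streptavidin donor/nickel chelate acceptor beads (10 ug/mL final), 30 min dark, luminescence read.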
G9a block = G9a (human) methyltransferase inhibition; actives 8.8% (n = 350,000); Potency, µM (doses to about 102 µM), without a hit: at the highest dose activity, negative = inhibition, most hits filed as inhibitors; G9a H3K9 monomethylation, AlphaScreen, 2 h; note: potency is the fitted concentration of half-maximal effect; % is set by controls: 0 for no effect and ±100 for the full control effect; nearly all actives have a fitted effect of over 75% in size
Target sequence (Q96KQ7 913-1193 limits assumed): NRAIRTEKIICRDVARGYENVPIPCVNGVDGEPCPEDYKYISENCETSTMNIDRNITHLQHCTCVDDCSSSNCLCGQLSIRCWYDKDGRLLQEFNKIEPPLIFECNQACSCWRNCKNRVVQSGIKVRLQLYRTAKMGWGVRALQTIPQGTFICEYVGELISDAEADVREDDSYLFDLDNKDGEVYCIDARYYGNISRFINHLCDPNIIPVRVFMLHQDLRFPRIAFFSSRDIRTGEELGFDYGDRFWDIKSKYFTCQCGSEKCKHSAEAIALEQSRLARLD
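G9a (20 nM) preincubated 15 min RT with compounds, then 500 nM biotinylated H3K9 peptide and 20 uM SAM added; 2 h RT reaction. Monomethyl-H3K9 product detected by AlphaScreen with anti-H3K9me1 antibody, streptavidin donor and anti-rabbit IgG acceptor beads.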
BAZ2B block = inhibitors of human BAZ2B bromodomain; Q9UIF8; AlphaScreen BAZ2B-H3K14Ac peptide displacement; Potency, µM (highest dose often 114 µM), without a hit: at the top dose activity change, negative = inhibition, hits mostly inhibitors; actives 4.4% (n = 360,000); AID 504333; note: potency is the fitted concentration of half-maximal effect; % is set by controls: 0 for no effect and ±100 for the full control effect; nearly all actives have a fitted effect of over 60% in size
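Complex of BAZ2B and biotin-H3K14Ac (50 nM apiece) forms over 30 min at RT, then faces library compounds up to 110 uM for another 30 min; AlphaScreen beads added, 20 min dark incubation, luminescence read.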
* = called active by the depositor; ? = inconclusive; . = no result given; [ ] = another dose, or the depositor's remark. Unless noted, calls come from the whole dose curve; as a rule, active = well fitted curve in the direction sought with a large enough effect; inconclusive = small, poorly fitted or top-dose-only effect, or another doubt; inactive = no such curve, though single readings can be large; an effect the other way counts as inactive or inconclusive.

SMILES	PLK1 PBD block	JMJD2A Tudor	PI5P4K alpha inh	HP1b binding inh	G9a block	BAZ2B block
COC(=O)/C=C1\SC(=NC(=O)c2cccc([N+](=O)[O-])c2)NC1=O	-25%	-24%	2	0%	35µM*	-25%
COc1ccc(-n2nc([N+](=O)[O-])c(=NCCc3ccc(Cl)cc3)n2O)cc1	-9%	-32%	.	-7%	11%	-10%[57.1 µM]
O=[N+]([O-])c1ccc(OCCN2CCCCCC2)cc1	0%	2.8µM*	5	?	32µM*	50µM*
COc1ccc(Br)cc1/C=c1\sc2nc(-c3ccco3)nn2c1=O	?	45µM*	-59*	-25%	?	16µM*
Cc1cc(C)n2nc(SCC(=O)N/N=C/c3ccccn3)nc2n1	0%	8.9µM*	-5	33%	8.9µM*	-1%
Cc1ccc(S(=O)(=O)N(C)c2ccc(OCC(=O)Nc3cccc(-n4cnnn4)c3C)cc2)cc1	-8%	-8%	7	37%	15%[12.7 µM]	-3%
CCN(Cc1ccccc1)S(=O)(=O)c1ccc(C(=O)N(CCCN(C)C)c2nc3cc(OC)ccc3s2)cc1	1%	?	1	-11%	45µM*	?
COc1cc(/C=N/Nc2ccc(Cl)c(C(=O)O)c2)ccc1OC(=O)c1ccc(F)cc1	?	?	-5	7%	?	?
COC(=O)CN1C(=O)CSc2ccc(S(=O)(=O)Nc3ccccc3)cc21	.	-11%	.	16%	-7%[59 µM]	-9%
CCN(CC)C(=O)CSc1nnc2cc(C)c3ccccc3n12	2%	2%	9	39%	?	-7%
CC(Nc1cccc2ccccc12)C(=O)N/N=C/c1ccc([N+](=O)[O-])cc1 (configuration not stated)	-3%	?	2	?	?	?
NCCO/C=C/[C@H](N)C(=O)O	.	.	.	.	31%[59 µM]	.
FC(F)c1nc2nc(Cl)c(Cl)nc2[nH]1	-3%	.	-17	.	.	.
CCn1cc(/C=C(\NC(=O)c2ccc(OC)cc2)C(=O)N2CCOCC2)c2ccccc21	-28%	-28%	-1	17%	.	?
COc1ccc(CCNC(=O)c2nc(SCc3ccc(C)cc3)ncc2Cl)cc1OC	.	-18%	.	32%	7%[59 µM]	-3%
Cc1ccc(N=C2CSC(=O)N2)cc1	-6%	-8%	4	37%	0%	-5%
C/C=C1\NC(=O)[C@H](C)NC(=O)[C@@H](NC(=O)[C@H](Cc2ccc(O)cc2)NC(=O)[C@@H](NC(=O)/C(C)=C/C)C(C)C)[C@@H](C)OC(=O)[C@H](CC(C)C)NC(=O)[C@@H](CCC(=O)O)NC1=O	-17%	.	-2	.	.	.
O=C(O)CCc1nnc2cnc3ccccc3n12	.	-8%	.	39%	-20%[59 µM]	-11%
Cc1ccc(NC(=O)CN2CCCN(S(=O)(=O)c3ccc(Br)s3)CC2)cc1	-13%	-21%	22	36%	50µM*	-3%
CCN(CC)Cc1oc(-c2ccccc2)cc1C(=O)O	?	56µM*	-9	-8%	.	-6%
CCOC(=O)C1=C(C)N(C[C@@H]2CC[C@@H](Cc3ccc(-c4ccccc4)cc3)O2)C(=O)NC1c1ccc(SCc2ccco2)c([N+](=O)[O-])c1 (some centres not stated)	?	40µM*	-70*	-8%	.	.
COc1ccc(N2CCN(C(=O)CN(Cc3ccc(Cl)cc3)S(C)(=O)=O)CC2)cc1	-2%	?	.	-21%	79µM*	?
COc1ccc(NC(=O)CSc2nc3c(sc4ccccc43)c(=O)n2CCCN2CCCC2)cc1	-3%	-35%	-1	11%	?	-20%
O=C(NCc1ccccc1)N1CCN(c2ccc(F)cc2)CC1	3µM*	-31%[11.4 µM]	?	?	0%[59 µM]	-1%
O=C(Nc1cccc(CNCCc2c[nH]c3ccccc23)c1)c1ccccc1Cl	-8%	45µM*	10	1%	28µM*	50µM*
SMILES	PLK1 PBD block	JMJD2A Tudor	PI5P4K alpha inh	HP1b binding inh	G9a block	BAZ2B block
Cc1ccc(NC(=O)CSc2nnc3nc(C)cc(C)n23)cc1	.	-5%	.	59%	-1%[59 µM]	9%
CCN(CC)S(=O)(=O)c1ccc(C(=O)NCc2n[nH]c(=S)n2Cc2ccccc2)cc1	-3%	28µM*	.	21%	?	-5%
O=C(Oc1ccc(C(=S)N2CCOCC2)cc1)c1ccc(Br)cc1	1%	-3%	17	49%	-6%[59 µM]	-6%
COc1ccc(N2C(=O)NC(=O)C2=O)cc1	-12%	-18%	0	-14%	?	-2%
O=C(O)c1ccc(S(=O)(=O)c2ccc(Sc3ccc(C(=O)O)c(C(=O)O)c3)cc2)cc1	-22%	-14%	-24	16%	45µM*	50µM*
Cc1cc(/C=N/NC(=O)C(O)(c2ccccc2)c2ccccc2)c(C)n1-c1cccc(C(=O)O)c1	-21%	?	-51*	-4%	40µM*	56µM*
COc1cc(C2C(C(=O)c3ccco3)=C(O)C(=O)N2Cc2cccnc2)cc(OC)c1OC (configuration not stated)	-3%	89µM*	.	6%	.	-35%
CCOC(=O)Oc1ccc2c(c1)C(C)=CC(C)(C)N2C(=O)OCC	-6%	72%	-9	76%	50%[59 µM]	52%
Cc1ccc(C[C@H](C(=O)O)N2C(=O)c3ccc(C(=O)O)cc3C2=O)c(C)c1	.	-18%	.	.	16%[12.7 µM]	-38%
CC(C)[C@H](NC(=O)c1ccc(F)cc1)C(=O)NC1=NCCS1	0%	18µM*	-3	19%	7%	0%
O=C(N/N=C/c1ccc(-c2cccc([N+](=O)[O-])c2)o1)c1cccs1	-3%	-8%[11.4 µM]	-7	19%	4%	-16%
Cc1oc(-c2cccc(Cl)c2)nc1Cn1c(SCc2ccc(F)cc2)nc2cccnc21	.	-23%	.	35%	?	-13%
O=C(COC(=O)C1CC(O)CN1S(=O)(=O)c1ccc(Cl)cc1)c1ccccc1 (configuration not stated)	-9%	-12%	4	23%	-2%	-3%
CCn1c(/C=C2/C(=O)N(C)c3ccccc32)nc2ccccc2c1=O	-6%	-28%[57.1 µM]	1	?	50µM*	35µM*
C=CCSc1nc2c(c(=O)[nH]c(=O)n2C)n1CC	24µM*	-20%	-19	?	?	1%
CC1(C)CN(O)CCN1O	-6%	-17%	9	20%	20µM*	-28%
O=C(NCc1ccccn1)C(=O)Nc1nc(C23CC4CC(CC(C4)C2)C3)cs1	5%	-23%	-1	32%	-14%	-13%
CCc1ccc(-n2cnc3cc(C(=O)NCc4ccc(C)cc4)ccc32)cc1	.	-33%	.	-4%	?	-15%
COc1cccc(NC(=O)c2nnn(Cc3cccc(C(F)(F)F)c3)c2N)c1	.	-3%	.	12%	-5%[59 µM]	-37%
CCN(C(=S)NC(=O)CCc1ccccc1)c1ccccc1	?	?	-19	-3%	8.9µM*	-5%
